What all share (assay): DAPPL (digital affinity profiling via proximity ligation, sequencing); 10 mM Tris-HCl pH 7.5, 50 mM NaCl, 1 mM DTT, 4% glycerol, room temperature, 30 min; GST-TFs on glutathione beads, 16-mer random dsDNA library, 0.1% formaldehyde crosslink after washing; high values mean tight binding
What all share (details): protein: recombinant; tags: N-terminal GST; dsDNA, one strand shown

The target in one test is T1, ERF (Homo sapiens, UniProt P50548 1-548).
T1 sequence: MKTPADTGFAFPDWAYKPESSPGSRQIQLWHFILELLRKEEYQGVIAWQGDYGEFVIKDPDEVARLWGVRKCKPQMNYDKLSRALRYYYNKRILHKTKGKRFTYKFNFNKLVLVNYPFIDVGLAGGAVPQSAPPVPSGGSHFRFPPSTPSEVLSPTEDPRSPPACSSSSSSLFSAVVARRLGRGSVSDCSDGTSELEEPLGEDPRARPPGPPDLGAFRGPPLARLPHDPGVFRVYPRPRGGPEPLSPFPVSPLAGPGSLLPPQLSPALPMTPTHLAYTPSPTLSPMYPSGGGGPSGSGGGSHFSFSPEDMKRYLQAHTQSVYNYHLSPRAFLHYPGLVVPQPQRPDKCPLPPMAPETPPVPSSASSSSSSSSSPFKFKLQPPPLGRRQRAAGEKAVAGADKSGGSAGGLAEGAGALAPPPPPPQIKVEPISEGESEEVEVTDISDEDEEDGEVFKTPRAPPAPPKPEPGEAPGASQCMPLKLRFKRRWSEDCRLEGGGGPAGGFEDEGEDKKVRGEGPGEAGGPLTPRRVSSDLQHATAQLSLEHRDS
In a few lines:
(§1)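 Binding signal is each hexamer's read frequency for a factor divided by its frequency in the tag-only sample. The factors were GST-fused human transcription factors from yeast, captured on glutathione beads, DNA-barcoded and pooled with that sample. Pools were incubated with 200 nmole of a random double-stranded 16-mer DNA library in Tris/NaCl/DTT/glycerol buffer at room temperature for 30 min, then washed, crosslinked with 0.1% formaldehyde, proximity-ligated with BsaI/T4 ligase (1 h, 37 °C), PCR-amplified and sequenced on an Illumina NextSeq500.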

In a further test the target is T2, ETV3L (Homo sapiens, UniProt Q6ZN32 1-361).
T2 sequence: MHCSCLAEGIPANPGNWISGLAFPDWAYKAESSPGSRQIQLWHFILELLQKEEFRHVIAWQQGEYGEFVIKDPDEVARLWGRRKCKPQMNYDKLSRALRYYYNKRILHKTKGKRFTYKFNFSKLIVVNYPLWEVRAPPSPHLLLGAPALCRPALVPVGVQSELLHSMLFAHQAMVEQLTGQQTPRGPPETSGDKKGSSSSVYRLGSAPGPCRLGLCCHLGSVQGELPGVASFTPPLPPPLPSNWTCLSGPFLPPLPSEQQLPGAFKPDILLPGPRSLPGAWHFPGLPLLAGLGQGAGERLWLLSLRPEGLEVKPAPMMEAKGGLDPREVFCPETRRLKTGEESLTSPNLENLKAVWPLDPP
An outline of the steps:
as §1

The target of another test is T3, ETS2 (Homo sapiens, UniProt P15036 1-469).
T3 sequence: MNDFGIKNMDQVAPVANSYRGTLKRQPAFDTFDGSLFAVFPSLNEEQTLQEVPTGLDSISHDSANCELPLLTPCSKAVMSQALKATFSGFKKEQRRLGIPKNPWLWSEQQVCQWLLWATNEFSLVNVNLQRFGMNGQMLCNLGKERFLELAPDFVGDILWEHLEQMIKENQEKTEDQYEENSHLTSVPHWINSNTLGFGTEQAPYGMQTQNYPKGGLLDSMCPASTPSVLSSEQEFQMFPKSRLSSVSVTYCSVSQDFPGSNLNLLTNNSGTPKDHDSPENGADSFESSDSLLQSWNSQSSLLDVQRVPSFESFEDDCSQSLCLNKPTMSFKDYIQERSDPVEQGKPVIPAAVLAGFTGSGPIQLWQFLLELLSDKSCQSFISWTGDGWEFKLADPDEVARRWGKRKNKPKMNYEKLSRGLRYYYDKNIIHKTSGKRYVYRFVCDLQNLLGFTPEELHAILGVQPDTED
In a few lines: as §1

The target in the next test is T4, SPDEF (Homo sapiens, UniProt O95238 1-335).
T4 sequence: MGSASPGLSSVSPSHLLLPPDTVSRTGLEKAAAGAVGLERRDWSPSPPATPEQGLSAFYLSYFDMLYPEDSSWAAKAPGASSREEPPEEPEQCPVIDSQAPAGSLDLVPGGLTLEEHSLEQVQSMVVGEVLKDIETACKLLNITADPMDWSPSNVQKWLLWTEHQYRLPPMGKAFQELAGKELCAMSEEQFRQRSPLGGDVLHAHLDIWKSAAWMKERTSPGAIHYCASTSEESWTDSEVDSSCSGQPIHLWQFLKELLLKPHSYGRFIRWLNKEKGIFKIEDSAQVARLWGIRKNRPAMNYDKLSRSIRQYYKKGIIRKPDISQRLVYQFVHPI
An outline of the steps:
as §1

Another test concerns the target T5, ETV7 (Homo sapiens, UniProt Q9Y603 1-341).
T5 sequence: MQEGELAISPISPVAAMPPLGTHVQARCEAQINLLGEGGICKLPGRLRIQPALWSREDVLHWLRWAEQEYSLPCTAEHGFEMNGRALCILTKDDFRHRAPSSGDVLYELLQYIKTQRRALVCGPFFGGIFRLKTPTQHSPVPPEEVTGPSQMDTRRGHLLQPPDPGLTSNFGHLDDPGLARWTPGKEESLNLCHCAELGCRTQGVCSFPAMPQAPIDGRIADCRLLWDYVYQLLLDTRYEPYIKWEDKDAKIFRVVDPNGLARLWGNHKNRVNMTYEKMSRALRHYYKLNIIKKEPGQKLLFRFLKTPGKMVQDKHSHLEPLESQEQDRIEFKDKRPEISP
In a few lines: as §1

The target in a further test is T6, ELF5 (Homo sapiens, UniProt Q9UKW6-2 1-255).
T6 sequence: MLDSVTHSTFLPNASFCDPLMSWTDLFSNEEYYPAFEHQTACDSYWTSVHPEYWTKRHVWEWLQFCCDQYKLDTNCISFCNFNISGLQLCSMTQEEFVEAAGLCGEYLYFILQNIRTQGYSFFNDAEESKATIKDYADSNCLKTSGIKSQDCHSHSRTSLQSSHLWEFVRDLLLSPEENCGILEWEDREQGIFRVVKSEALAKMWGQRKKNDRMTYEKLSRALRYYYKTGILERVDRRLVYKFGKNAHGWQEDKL
An outline of the steps: as §1

For a further test, the target named is T7, ETV3 (Homo sapiens, UniProt P41162-2 1-143).
T7 sequence: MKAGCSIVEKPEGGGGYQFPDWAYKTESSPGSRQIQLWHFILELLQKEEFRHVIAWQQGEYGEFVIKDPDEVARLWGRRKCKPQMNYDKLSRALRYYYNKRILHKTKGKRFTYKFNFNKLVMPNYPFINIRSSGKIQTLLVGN
An outline of the steps: as §1

The next test addresses ETV6 (Homo sapiens, UniProt P41212 1-452). In a few lines: as §1

Sequence of ETV6 (P41212 whole entry): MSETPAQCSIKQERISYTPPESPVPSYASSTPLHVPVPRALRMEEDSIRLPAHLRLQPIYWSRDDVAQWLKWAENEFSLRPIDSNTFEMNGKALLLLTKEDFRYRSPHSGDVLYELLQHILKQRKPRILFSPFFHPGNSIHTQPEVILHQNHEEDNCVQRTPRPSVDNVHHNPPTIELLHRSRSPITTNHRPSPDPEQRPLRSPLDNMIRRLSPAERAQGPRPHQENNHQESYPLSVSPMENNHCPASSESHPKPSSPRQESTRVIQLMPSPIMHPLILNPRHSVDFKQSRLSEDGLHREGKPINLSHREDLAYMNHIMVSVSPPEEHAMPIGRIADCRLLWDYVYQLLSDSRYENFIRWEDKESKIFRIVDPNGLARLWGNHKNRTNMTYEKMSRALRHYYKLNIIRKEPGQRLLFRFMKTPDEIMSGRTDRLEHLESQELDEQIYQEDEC

Consider CTCAAG, for which the binding signal with ERF is 1.27 fold enrichment (6-mer frequency, TF over GST control); with ETV3L, 1.1 fold enrichment (6-mer frequency, TF over GST control); in the test with ETS2, 1.22 fold enrichment (6-mer frequency, TF over GST control); with SPDEF it was 1.14 fold enrichment (6-mer frequency, TF over GST control); in the test with ETV7, 1.24 fold enrichment (6-mer frequency, TF over GST control); in the test with ELF5 it was 1.1 fold enrichment (6-mer frequency, TF over GST control). For the same sequence, the binding signal in the test with ETV3 was 1.24 fold enrichment (6-mer frequency, TF over GST control); with ETV6, 1.22 fold enrichment (6-mer frequency, TF over GST control).
Consider TATCAT, for which the binding signal was 1.14 fold enrichment (6-mer frequency, TF over GST control) in the test with ERF; 1.21 fold enrichment (6-mer frequency, TF over GST control) in the test with ETV3L; 1.13 fold enrichment (6-mer frequency, TF over GST control) with ETS2; 1.09 fold enrichment (6-mer frequency, TF over GST control) with SPDEF; 1.1 fold enrichment (6-mer frequency, TF over GST control) with ETV7; 1.15 fold enrichment (6-mer frequency, TF over GST control) in the test with ELF5. In addition, the binding signal with ETV3 is 1.21 fold enrichment (6-mer frequency, TF over GST control); in the test with ETV6, 1.05 fold enrichment (6-mer frequency, TF over GST control).
For CTGAAT, the binding signal with ERF was 1.47 fold enrichment (6-mer frequency, TF over GST control); with ETV3L it was 1.32 fold enrichment (6-mer frequency, TF over GST control); with ETS2, 1.32 fold enrichment (6-mer frequency, TF over GST control); with SPDEF, 1.53 fold enrichment (6-mer frequency, TF over GST control); in the test with ETV7 it was 1.17 fold enrichment (6-mer frequency, TF over GST control); with ELF5, 1.18 fold enrichment (6-mer frequency, TF over GST control). For the same sequence, the binding signal with ETV3 is 1.29 fold enrichment (6-mer frequency, TF over GST control); with ETV6 it was 1.22 fold enrichment (6-mer frequency, TF over GST control).
TAGCTA: the binding signal with ERF was 1.23 fold enrichment (6-mer frequency, TF over GST control); with ETV3L, 1.24 fold enrichment (6-mer frequency, TF over GST control); with ETS2, 1.28 fold enrichment (6-mer frequency, TF over GST control); with SPDEF it was 1.08 fold enrichment (6-mer frequency, TF over GST control); in the test with ETV7, 1.31 fold enrichment (6-mer frequency, TF over GST control); with ELF5, 1.16 fold enrichment (6-mer frequency, TF over GST control). Also, the binding signal in the test with ETV3 is 1.18 fold enrichment (6-mer frequency, TF over GST control); with ETV6, 1.28 fold enrichment (6-mer frequency, TF over GST control).
On to GGCTTC, for which the binding signal with ERF was 1.7 fold enrichment (6-mer frequency, TF over GST control); with ETV3L, 1.61 fold enrichment (6-mer frequency, TF over GST control); with ETS2, 1.7 fold enrichment (6-mer frequency, TF over GST control); with SPDEF, 1.6 fold enrichment (6-mer frequency, TF over GST control); with ETV7 it was 1.54 fold enrichment (6-mer frequency, TF over GST control); with ELF5, 1.81 fold enrichment (6-mer frequency, TF over GST control). Besides, the binding signal with ETV3 was 1.65 fold enrichment (6-mer frequency, TF over GST control); in the test with ETV6, 1.85 fold enrichment (6-mer frequency, TF over GST control).
Regarding TAACAT, the binding signal was 1.33 fold enrichment (6-mer frequency, TF over GST control) with ERF; 1.32 fold enrichment (6-mer frequency, TF over GST control) in the test with ETV3L; 1.28 fold enrichment (6-mer frequency, TF over GST control) with ETS2; 1.34 fold enrichment (6-mer frequency, TF over GST control) with SPDEF; 1.3 fold enrichment (6-mer frequency, TF over GST control) with ETV7; 1.35 fold enrichment (6-mer frequency, TF over GST control) with ELF5. For the same sequence, the binding signal with ETV3 is 1.26 fold enrichment (6-mer frequency, TF over GST control); with ETV6, 1.4 fold enrichment (6-mer frequency, TF over GST control).
Consider TCCGAC, for which the binding signal was 1.57 fold enrichment (6-mer frequency, TF over GST control) in the test with ERF; 1.47 fold enrichment (6-mer frequency, TF over GST control) in the test with ETV3L; 1.48 fold enrichment (6-mer frequency, TF over GST control) in the test with ETS2; 1.43 fold enrichment (6-mer frequency, TF over GST control) in the test with SPDEF; 1.43 fold enrichment (6-mer frequency, TF over GST control) in the test with ETV7; 1.61 fold enrichment (6-mer frequency, TF over GST control) with ELF5. The binding signal with ETV3 was 1.43 fold enrichment (6-mer frequency, TF over GST control); with ETV6, 1.55 fold enrichment (6-mer frequency, TF over GST control).
